Experimental data from PubChem BioAssay.

Each compound was assayed against Voltage-gated potassium channel subunit beta-2 (Rattus norvegicus) (UniProt P62483) (assay: inhibitors of rat Kvbeta2 reductase activity – biochemical, NADPH fluorescence, primary screen (AID 622;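 note: slope of raw intensity against log time taken from 70 to 1610 s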)). Settings: recombinant KvBeta, 4-cyanobenzaldehyde reduction, at 10 µM, hits give high values;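 active = fluorescence slope higher than the sample average by over 3 SD (cut at about -0.22 in these data, passing the limit was not always enough); inactive = the rest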.
Chain of Voltage-gated potassium channel subunit beta-2 (Rattus norvegicus) (P62483 whole entry, looked up): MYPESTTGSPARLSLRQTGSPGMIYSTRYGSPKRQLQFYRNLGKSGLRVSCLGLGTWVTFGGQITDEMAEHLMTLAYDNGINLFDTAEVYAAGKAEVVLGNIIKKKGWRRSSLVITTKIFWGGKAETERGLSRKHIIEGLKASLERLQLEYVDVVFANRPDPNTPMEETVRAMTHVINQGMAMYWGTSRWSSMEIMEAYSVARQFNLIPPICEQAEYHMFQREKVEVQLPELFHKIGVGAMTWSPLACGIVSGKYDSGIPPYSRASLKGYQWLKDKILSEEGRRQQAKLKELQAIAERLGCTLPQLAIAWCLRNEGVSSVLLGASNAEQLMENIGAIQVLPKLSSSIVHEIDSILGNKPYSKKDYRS

Fluorescence slope, inactive:
O=C(NCC1CCCCN1)c1cc(OCC(F)(F)F)ccc1OCC(F)(F)F (stereo unspecified) -0.495
CN1CC(=O)Nc2ccc(F)cc2C1=O -0.414
CN1CCN(C2=Nc3cc(Cl)ccc3Nc3ccccc32)CC1 -0.457
COc1cc(C)nc(Oc2ccc(=O)[nH]n2)n1 -0.296
CCN(CC)CCNC(=O)c1ccc(N)cc1 -0.52
C1CNCCNCCCNCCNC1 -0.454
O=C(CCCN1CCC(O)(c2ccc(Cl)cc2)CC1)c1ccc(F)cc1 -0.485
CCCOc1cccc(CN2CCCCC2c2cccnc2)c1 (stereo unspecified) -0.369
COc1ccc(-c2coc3cc(O)cc(O)c3c2=O)cc1 -0.544
CN(C)CCCN1c2ccccc2CCc2ccccc21 -0.545
Cc1cccc(OCC(=O)NCC(=O)n2nc(C)cc2C)c1 -0.413
COCCN(Cc1ccccc1)P(=O)(O)c1ccccc1OCC(=O)O -0.446
Oc1oc(-c2ccccc2)nc1C=NCc1ccncc1 -0.353
CCC1=Nc2ccccc2NC2=C1C(=O)CCC2 -0.427
CC[C@]1(O)C[C@@H]2CN(CCc3c([nH]c4ccccc34)[C@@](C(=O)OC)(c3cc4c(cc3OC)N(C)[C@H]3[C@@](O)(C(=O)OC)[C@H](OC(C)=O)[C@]5(CC)C=CCN6CC[C@]43[C@@H]65)C2)C1 -0.495
CC(=O)O[C@@]12CO[C@@H]1C[C@H](O)[C@@]1(C)C(=O)[C@H](O)C3=C(C)[C@@H](OC(=O)[C@H](O)[C@@H](NC(=O)OC(C)(C)C)c4ccccc4)C[C@](O)([C@@H](OC(=O)c4ccccc4)[C@H]21)C3(C)C -0.48
